SMILES strings stand for the structures. About 3,600 (5.5%) of roughly 65,000 compounds were called active. Many of the other results were omitted from the sample, so actives are more common in it than they were. Unmarked numbers belong to inactive results.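 How the source made its calls: active means at 10 µM, mean starting fluorescence two-fold or more over control wells; inactive means the rest.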

The assay can be described thus: intrinsic fluorescence of library compounds, ex339/em460 – biochemical, MLSMR library, data from DPM-DC assay, artefact control, profiling panel (AID 709).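 Further: signal is the first read of a kinetic run.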 The conditions noted are these: compound autofluorescence, ex339/em460 nm, NADH buffer; at 10 µM; stronger effect = higher value; 1 = no-compound wells, NADH background.
Turning to `O=C(Nc1ccc(S(=O)(=O)N2CCCCC2)cc1)c1cnccn1`, the fluorescence fold increase is 1.14.
On to `Cc1ccc(NC(=O)CCN2CCc3ccccc3C2)cc1`, for which the fluorescence fold increase is 1.02.
The same measure for `CC(C)(C)n1nc2c(c1NC(=O)c1ccc(S(=O)(=O)N3CCCC3)cc1)CS(=O)C2` (configuration not stated): 1.02; for `Cc1cccc(-n2ncc3c(N4CCc5ccccc54)ncnc32)c1`: 2.26 (active); for `CCOc1ccc(N(CC(=O)OC)S(=O)(=O)c2c(C)noc2C)cc1`: 1.1.
The same measure for `COc1ccc(N2CCN(C(c3cc4ccc(C)cc4[nH]c3=O)c3nnnn3C3CCCC3)CC2)cc1` (configuration not stated): 1.25; for `Cc1cc(C)nc(N(C#N)CC(=O)Nc2ccccc2)n1`: 1.1; for `CCOc1cc(NC(=O)c2ccco2)c(OCC)cc1NC(=O)COc1ccccc1`: 3.91 (active).
The same measure for `CCOC(=O)N1CCN(S(=O)(=O)c2cc3c(cc2C)NC(=O)CO3)CC1`: 1.11; for `Cc1noc(C)c1CSc1nnc2ccc3ccccc3n12`: 1.17; for `O=C(Cn1nc(Cc2cccnc2)c2ccccc2c1=O)NCC1CCCO1` (configuration not stated): 1.03.
Consider `Cc1cc(C)c2c(n1)nn1c(N3CCN(c4cccc(Cl)c4)CC3)cc(C)nc21`, for which the fluorescence fold increase was 2.17 (active).
Next, `CC(=O)c1cccc(NC(=O)c2ccncc2)c1`: 1.03; `COc1ccc(-c2nnc(SCC(=O)c3cccs3)o2)c(OC)c1`: 1.12; `Cc1cc(C)nc(SCc2nnc(SCC(=O)OC3CCCCC3)o2)n1`: 1.08.
Regarding `O=C(COc1ccccc1F)NC1CC1`, the fluorescence fold increase was 1.01.
Next, `CCOc1ccccc1NC(=O)c1cc(S(=O)(=O)N2CCC3(CC2)OCCO3)ccc1F`: 1.05.
Turning to `O=C(CCn1c(=S)[nH]c2ccccc2c1=O)NCCCN1CCCC1=O`, the fluorescence fold increase was 0.98.
Next, `CCOC(=O)c1sc(/N=C/Nc2nc(C)c(C(=O)OCC)s2)nc1C`: 4.03 (active).
As to `COc1ccc(CCNC(=O)c2ccc3c(c2)NC(=O)C(N2CCOCC2)S3)cc1OC` (configuration not stated), the fluorescence fold increase is 1.05.
The same measure for `Cc1nonc1NC(=O)c1ccccc1Br`: 1.01; for `CCOCCN(C=O)c1cccc(OC)c1`: 1.15.
For `O=C(Nc1ccc(-c2nnc(-c3ccccc3)o2)cc1)C1CCCO1` (configuration not stated), the fluorescence fold increase is 1.79.
Next, `CN(CCc1ccccn1)S(=O)(=O)c1ccc2c3c(cccc13)C(=O)N2`: 3.89 (active).
As to `CCN1CCN(Cc2c(O)ccc3c(=O)c(-c4ccc(OC)c(OC)c4)c(C(F)(F)F)oc23)CC1`, the fluorescence fold increase was 1.18.
In the case of `COc1cc(OC)c(NC(=O)c2ccc(Br)o2)cc1Cl`, the fluorescence fold increase was 1.09.
The same measure for `COc1cc(NS(=O)(=O)c2ccccc2)ccc1-n1nc(C)cc1C`: 1.12; for `Cc1ccsc1-c1nc(CSCC(=O)NCCN2CCCC2)c(C)o1`: 2.22 (active); for `COc1ccc2oc(=O)c(C(=O)N3CCN(c4ccccc4F)CC3)cc2c1`: 1.41.
For the compound `COc1ccc(CCNC(=O)c2cc(-c3ccc4c(c3)OCO4)on2)cc1OC`, the fluorescence fold increase was 1.07.
Take `COC(=O)c1c(-c2ccc(C)cc2)csc1N`: the fluorescence fold increase was 1.09.
The same measure for `Cc1nnc(SCC(=O)Nn2cnnc2)s1`: 1.03; for `Cn1c(=O)[nH]c(=O)c2c1nc(Br)n2CCCCSc1nc2ccccc2o1`: 1.1.
As to `CCOC(=O)c1c(C)oc2ccc(OCC(=O)N(CC)CC)cc12`, the fluorescence fold increase is 1.07.
Next, `Cc1occc1C(=O)Nc1nnc(C2CCCCC2)s1`: 1.04; `CCCCCCn1c(CN2CCCCC2)nc2c1c(=O)n(C)c(=O)n2C`: 1.13; `CC(=O)Nc1ccc(-c2cn3cccnc3n2)cc1`: 5.32 (active).
Next, `CN(C)Cc1c(O)ccc2occ(C(O)c3ccccc3)c12` (configuration not stated): 1.03; `CCOc1ccc(C(CC(=O)O)NC(=O)COc2ccccc2)cc1` (configuration not stated): 1.07.
The same measure for `COc1ccc(CSc2nc(N3CCOCC3)c3c(c2C#N)CC(C)(C)OC3)cc1`: 1.08; for `CC(C)(CNCC(O)c1ccccc1)N1CCOCC1` (configuration not stated): 1.05; for `CC(=O)c1cc(-c2ccccc2)[nH]c1N1CCCC1`: 1.05.
Take `COc1cc2ccccc2cc1C(=O)Nc1ccc(S(=O)(=O)Nc2cc(C)on2)cc1`: the fluorescence fold increase was 1.32.
Take `CCOc1c(OC)cc(C2C(C#N)=C(N)Oc3n[nH]c(-c4ccncc4)c32)cc1OC` (configuration not stated): the fluorescence fold increase was 1.13.
The same measure for `Cc1ccccc1CN1CCN(CC(=O)NCc2ccccn2)C1=O`: 1.13; for `Cc1ccc2cc3cc(C(=O)N4CCCCCC4)oc3nc2c1`: 3.22 (active).
Next, `O=C(Nc1ccncc1)c1c(F)cccc1F`: 1.11; `CCCCOc1ccc(-c2ncc(C(=O)OCC)c(N)n2)cc1`: 1.17; `CCc1c(C)nc(N2CCN(Cc3ccccc3)CC2)[nH]c1=O`: 1.06.
The same measure for `Cc1cccn2c(=O)c3cc(C(=O)NCc4ccccn4)n(C)c3nc12`: 5.03 (active).
`COc1ccc2[nH]c(=O)c(CN(Cc3nnnn3CCc3ccccc3)CC3CCCO3)cc2c1` (configuration not stated): the fluorescence fold increase was 2.03 (active).
In the case of `COCCNc1nc(-n2nc(C)cc2C)nc2sc3c(c12)CCCC3`, the fluorescence fold increase is 3.57 (active).
As to `Nc1nonc1-c1noc(-c2ccc(Br)o2)n1`, the fluorescence fold increase is 1.07.
For the compound `O=C(Nc1ccc(NC(=O)c2cccs2)cn1)c1ccco1`, the fluorescence fold increase was 1.08.
Next, `NC(=O)C1CCN(C2OC(=O)c3ccccc32)CC1` (configuration not stated): 1.08.
With `COc1cc(C2C(C(=O)c3ccc(C)o3)=C(O)C(=O)N2Cc2cccnc2)ccc1O` (configuration not stated), the fluorescence fold increase was 1.02.
The same measure for `Cc1cccn2c(=O)c3cc(C#N)c(=NC(=O)c4cccnc4)n(CC4CCCO4)c3nc12` (configuration not stated): 2.38 (active).
Turning to `Cc1ccc(-c2c3c(=O)n(C)c(=O)n(C)c3cn2-c2ccccc2O)cc1`, the fluorescence fold increase is 3.24 (active).
Next, `COc1ccc(CNC(=O)c2cc3c(=O)n4ccccc4nc3n(CC3CCCO3)c2=N)cc1` (configuration not stated): 1.91; `CCCOC(=O)c1cc2ccccc2oc1=O`: 1.51.
The same measure for `Cc1nc2ccc(NC(=O)N3CCC(c4ccccc4)C3)cc2nc1C` (configuration not stated): 2.93 (active).
The same measure for `COc1ccc2[nH]c3ccc(OC)cc3c2c1`: 1.46.

Values taken from PubChem BioAssay AID709 (SRMLSC, 2007).
